Results published in the supplement of paper PMC7393113.
Values joined by “and” are separate entries in the source; they are usually repeats but may differ in a detail not shown here. Equal entries are not always repeated. Structures can show the parent of a compound that is named as a salt. ± gives the standard deviation of the averaged measurements.

system: iBMDM (immortalised mouse bone-marrow-derived macrophages), LPS-stimulated; assay: mitochondrial superoxide (MitoSOX fluorescence) fold increase over unstimulated control; higher = more LPS-induced mitochondrial ROS (less inhibition); details: inhibitor concentration: 500 nM; LPS: 100 ng/ml; time after LPS: 4 h
In short: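 Cells were immortalised mouse bone-marrow-derived macrophages, plated in triplicate and switched to phenol-red-free 1% FCS/DMEM for 20 h. Kinase inhibitors (500 nM, 30 min) preceded MitoSox loading (1 μM, 10 min) and LPS addition (100 ng/ml), with 510/580 nm fluorescence read every 60 min for 4 h. Mitochondrial superoxide is reported as averaged fold induction over untreated macrophages.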

SMILES | mitochondrial superoxide
O=C(O)c1ccc(Nc2ncc3c(n2)-c2ccc(Cl)cc2C(c2c(F)cccc2F)=NC3)cc1 | 1.46 ± 0.052
CNC(=O)c1cc(Oc2ccc(NC(=O)Nc3cc(C(C)(C)C)nn3-c3ccc4ncccc4c3)c(F)c2)ccn1 [DCC-2036 (Rebastinib)] | 1.6 ± 0.03
C#Cc1cccc(Nc2ncnc3cc(OCCOC)c(OCCOC)cc23)c1 [Erlotinib HCl (OSI-744)] | 1.76 ± 0.048
CN1CCN(c2nc(C3=C(c4c[nH]c5ccccc45)C(=O)NC3=O)c3ccccc3n2)CC1 [Sotrastaurin] | 1.749 ± 0.012
Cc1cc(C)c(/C=C2\C(=O)Nc3ccccc32)[nH]1 [Semaxanib (SU5416)] | 1.3 ± 0.039
C=CC(=O)Nc1cccc(Nc2nc(Nc3ccc(OCCOC)cc3)ncc2F)c1 | 1.29 ± 0.019
CN(c1ncccc1CNc1nc(Nc2ccc3c(c2)CC(=O)N3)ncc1C(F)(F)F)S(C)(=O)=O | 1.63 and 1.11
O=c1cc(-c2cccc3c2Sc2ccccc2S3)oc(N2CCOCC2)c1 | 1.51 ± 0.084
O=C(O)[C@]1(Cc2cccc(Nc3nccs3)n2)CC[C@@H](Oc2cccc(Cl)c2F)CC1 | 1.51 ± 0.044
O=C1Nc2ccc(I)cc2C1=Cc1cc(Br)c(O)c(Br)c1 | 1.09 ± 0.014
CCN1CCN(Cc2ccc(-c3cc4c(N[C@H](C)c5ccccc5)ncnc4[nH]3)cc2)CC1 | 1.25 ± 0.081
Clc1ccc(Nc2nnc(Cc3ccncc3)c3ccccc23)cc1 [Vatalanib (PTK787) 2HCl] | 1.53 ± 0.057
C=CC(=O)Nc1cccc(Oc2nc(Nc3ccc(N4CCN(C)CC4)cc3OC)ncc2Cl)c1 | 1.68 ± 0.041
CCn1c(-c2nonc2N)nc2c(C#CC(C)(C)O)ncc(OC[C@H]3CCCNC3)c21 | 1.49 ± 0.019
CCNC(=O)Nc1ccc(-c2nc3c(c(N4CCOC[C@@H]4C)n2)CCN(C2COC2)C3)cc1 | 1.68 ± 0.062
Cc1ccc(NC(=O)c2ccc(CN3CCN(C)CC3)cc2)cc1Nc1nc(-c2cccnc2)cs1 [Masitinib (AB1010)] | 1.72 ± 0.12
Cn1cc(-c2ccc3nnc(Sc4ccc5ncccc5c4)n3n2)cn1 | 1.525 ± 0.0078
CCCS(=O)(=O)Nc1ccc(F)c(C(=O)c2c[nH]c3ncc(-c4ccc(Cl)cc4)cc23)c1F [Vemurafenib (PLX4032, RG7204)] | 1.17 ± 0.029
CN1CCN(c2ccc3nc(-c4c(N)c5c(F)cccc5[nH]c4=O)[nH]c3c2)CC1 [Dovitinib (TKI-258) Dilactic Acid] | 1.51 ± 0.041

SMILES | mitochondrial superoxide
CCCCCCCCCCCCc1ccc(S(=O)(=O)Nc2nncs2)cc1 | 1.2 ± 0.038
C[C@@H]1COCCN1c1cc(C2(S(C)(=O)=O)CC2)nc(-c2cccc3[nH]ccc23)n1 | 1.34 ± 0.052
O=C(Nc1cccc(Nc2ncc(Br)c(NCCc3cnc[nH]3)n2)c1)N1CCCC1 | 1.16 ± 0.04
O=C(NOCC(O)CO)c1cc(Br)c(F)c(F)c1Nc1ccc(I)cc1F (configuration not stated) | 1.34 ± 0.065
O=C(Nc1c[nH]nc1-c1nc2ccc(CN3CCOCC3)cc2[nH]1)NC1CC1 | 1.51 ± 0.036
CNC(=O)c1ccc(-c2cnc3ncc(Cc4ccc5ncccc5c4)n3n2)cc1F | 1.58 ± 0.14
COc1cc2nccc(Oc3ccc(NC(=O)Nc4ccc(F)cc4F)c(F)c3)c2cc1OC | 1.28 ± 0.13
COc1cc(Nc2ncc(F)c(Nc3ccc4c(n3)NC(=O)C(C)(C)O4)n2)cc(OC)c1OC | 1.28 ± 0.11
CCc1cncnc1N1CCN(Cc2nc3ccc(C(F)(F)F)cc3[nH]2)CC1 | 1.34 ± 0.1
Cc1nc(NC(=O)N2CCC[C@H]2C(N)=O)sc1-c1csc(C(C)(C)C)n1 | 1.64 ± 0.053
CCN1CCN(Cc2ccc(Nc3ncc(F)c(-c4cc(F)c5nc(C)n(C(C)C)c5c4)n3)nc2)CC1 | 1.36 ± 0.022
N#C/C(=C(/N)Sc1ccc(N)cc1)c1ccccc1C(F)(F)F | 1.506 ± 0.0063
CS(=O)(=O)c1ccc(-c2cnc(N)c(C(=O)Nc3ccccc3)n2)cc1 | 1.6 ± 0.078
CNC(=O)c1cc(Oc2ccc(NC(=O)Nc3ccc(Cl)c(C(F)(F)F)c3)c(F)c2)ccn1 [Regorafenib (BAY 73-4506)] | 1.71 ± 0.062
O=C1c2ccccc2-c2n[nH]c3cccc1c23 | 1.3 ± 0.13
Cc1ccc(-n2nc(C(C)(C)C)cc2NC(=O)Nc2ccc(OCCN3CCOCC3)c3ccccc23)cc1 [BIRB 796 (Doramapimod)] | 1.22 ± 0.032
Cc1ccc(NC(=O)c2ccc(CN3CCN(C)CC3)cc2)cc1Nc1nccc(-c2cccnc2)n1 [Imatinib Mesylate (STI571)] | 1.72 ± 0.03
Cc1ccc(C(=O)Nc2cccc(C(F)(F)F)c2)cc1Nc1nc(-c2cccnc2)nc2c1cnn2C | 1.38 ± 0.083
